The campaign covered roughly 220,000 compounds. About 2,000 (0.91%) were called active. Not shown: some 2% with an inconclusive outcome. Rule as the data show it: inconclusive = inhibition above about 80% without an active follow-up result; inactive = below that; test concentration not stated here. The list is a sample of the results. Measured potencies and affinities stand elsewhere.

A short description of the test: M. tuberculosis H37Rv growth inhibitors, H37Rv strain (AID 1626).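 Also: bacteria incubated seven days before Alamar blue readout; 0% = bacteria only wells and 100% = bacteria with antibiotic wells.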 Particulars: hits give high values, concentration not given here.
On to `Cc1cccn2cc(-c3ccc(S(=O)(=O)N4CCCCC4)cc3)nc12`, for which the inhibition (commonly the change of the read-out against control, counted positive when it falls) was 0.16% (inactive).

`Oc1ccccc1-c1nc(N2CCCC2)c2ccccc2n1`: the inhibition is -6.53% (inactive).

On to `c1ccc2c(N3CCCC3)nc(-c3ccncc3)nc2c1`, for which the inhibition was 6.26% (inactive).

On to `c1ccc2c(c1)nc(N1CCCCC1)c1ccccc12`, for which the inhibition is 12.2% (inactive).

Regarding `CC1CCN(c2ncnc3ccccc23)CC1`, the inhibition was -8.39% (inactive).

Regarding `c1ccc2c(c1)nc(N1CCCCCC1)c1ccccc12`, the inhibition is 3.85% (inactive).

For the molecule `CN1CCN(c2nc(-c3ccncc3)nc3ccccc23)CC1`, the inhibition was 3.8% (inactive).

As to `c1ccc2c(N3CCCCC3)nc(N3CCCC3)nc2c1`, the inhibition is -8.46% (inactive).

`CC1CCN(c2nc(-c3ccccc3O)nc3ccccc23)CC1`: the inhibition is -2.32% (inactive).

On to `CC(C)(C)NS(=O)(=O)c1cc(C(=O)O)ccc1Cl`, for which the inhibition was -11.1% (inactive).

For `Cc1c(C#N)c(=O)c(-[n+]2ccccc2)c([S-])n1-c1ccc(Cl)cc1`, the inhibition is 3.17% (inactive).

As to `O=C(O)c1ccc(NC2=C(n3nnc4ccccc43)C(=O)c3ccccc3C2=O)cc1`, the inhibition is -3.22% (inactive).

As for `Cc1cc([N+](=O)[O-])c(Cl)cc1NC(=O)C(C)C`, the inhibition is -3.38% (inactive).

Regarding `O=C(O)c1ccc2c(c1)-c1nc3ccccc3n1C2=O`, the inhibition is -6.82% (inactive).

In the case of `COc1ccc(-c2ccc3ccccc3n2)cc1OC`, the inhibition is 12.8% (inactive).

As to `Cc1ccc(C)c(NC(=S)N2CCN(Cc3ccccc3)CC2)c1`, the inhibition was -5.34% (inactive).

As to `Cc1cc(C)cc(N(C(C)C(=O)N2CCCCC2)S(C)(=O)=O)c1` (configuration not stated), the inhibition was 7.53% (inactive).

`O=C(COc1ncnc2ccccc12)N1CCN(c2ccccc2)CC1`: the inhibition is 5.1% (inactive).

As to `COC(=O)c1ccc2ccccc2n1`, the inhibition is -11.4% (inactive).

On to `NNC(=O)c1ccc2ccccc2n1`, for which the inhibition is 27% (inactive).

With `CCOc1ccc(-n2cc(-c3ccccc3)c3c(=O)[nH]cnc32)cc1`, the inhibition is 64.1% (inactive).

As to `COc1ccc(-n2cc(-c3ccccc3)c3c(N4CCN(CCO)CC4)ncnc32)cc1`, the inhibition is 0.66% (inactive).

Turning to `O=P1(Oc2ccccc2)OCCCS1` (configuration not stated), the inhibition was 12.1% (inactive).

`COC(=O)CC(c1ccc(F)cc1)n1c(C)ccc1C` (configuration not stated): the inhibition was -0.04% (inactive).

For `Cc1ccccc1Nc1nc(NCc2ccco2)c2ccccc2n1`, the inhibition was 1.73% (inactive).

Consider `c1ccc(CN2CCC(Nc3nc(-c4cccnc4)nc4ccccc34)CC2)cc1`, for which the inhibition is 11.5% (inactive).

Turning to `c1cncc(-c2nc(NCc3ccco3)c3ccccc3n2)c1`, the inhibition is -4.8% (inactive).

For the molecule `Oc1ccccc1-c1nc(NCC2CCCO2)c2ccccc2n1` (configuration not stated), the inhibition was 9.18% (inactive).

Take `Oc1ccccc1-c1nc(NCc2ccco2)c2ccccc2n1`: the inhibition was -6.38% (inactive).

On to `c1ccc(CN2CCC(Nc3ncnc4sccc34)CC2)cc1`, for which the inhibition was 7.78% (inactive).

Take `Fc1ccccc1-c1nc(NCc2ccco2)c2ccccc2n1`: the inhibition is 0.67% (inactive).

Take `c1ccc(Nc2nc(NCC3CCCO3)c3ccccc3n2)cc1` (configuration not stated): the inhibition was 2.76% (inactive).

In the case of `CCCn1c(CN2CCN(c3cccc(Cl)c3)CC2)nc2c1c(=O)n(C)c(=O)n2C`, the inhibition was 7.42% (inactive).

Turning to `Cc1cc(C)nc(-n2ncc3c2CC(c2ccc(F)cc2)CC3=O)n1` (configuration not stated), the inhibition was -3.92% (inactive).

`CCCN1CCN(C(=O)Cn2c(=O)oc3cc(S(=O)(=O)NCc4ccccc4)ccc32)CC1`: the inhibition is 0.47% (inactive).

With `O=C1CCC/C1=c1\s/c(=C\c2cccnc2)c(=O)n1-c1ccccc1`, the inhibition was -3.57% (inactive).

Regarding `CCCCCCCCC(=O)NNC(=O)c1c(O)c2ccccc2n(CCC)c1=O`, the inhibition was 1.3% (inactive).

For `CCOC(=O)c1sc2nc(CC(=O)OC)nc(NCc3ccc(F)cc3)c2c1C`, the inhibition is -2.66% (inactive).

With `CC(NC(=O)c1cccc(N2CCCC2=O)c1)c1ccc2c(c1)OCCO2` (configuration not stated), the inhibition was -0.45% (inactive).

For `COCC(N)(c1ccccc1)c1nc2ccccc2n1C` (configuration not stated), the inhibition was -3.7% (inactive).

As for `Cn1c(Cc2ccccc2)nnc1SCC(=O)N1CCCCC1`, the inhibition was -3.96% (inactive).

`CCOC(=O)c1sc2nc(C)c3c(c2c1N)CC(C)(C)OC3`: the inhibition is -1.95% (inactive).

`N#CCCN(C(=O)COC(=O)C1CCN(S(=O)(=O)c2cccs2)CC1)c1ccccc1`: the inhibition is 3.1% (inactive).

For `CCOC(=O)C1C(=O)NC(c2ccccc2)=NC1c1ccc(O)c(OC)c1` (configuration not stated), the inhibition is 2.45% (inactive).

Take `CC(C)(C)C(=O)O/N=C(\N)Cc1ccc(-c2csnn2)cc1`: the inhibition is -5.08% (inactive).

Regarding `c1ccc(CNc2nc(-c3cccs3)nc3ccccc23)cc1`, the inhibition was 13.4% (inactive).

As for `c1csc(CNc2nc(-c3cccs3)nc3ccccc23)c1`, the inhibition was 9.19% (inactive).

Turning to `Clc1cccc(-c2nc(NCc3cccnc3)c3ccccc3n2)c1`, the inhibition is 74.3% (inactive).

Consider `c1ccc(-c2nc(NCc3cccnc3)c3ccccc3n2)cc1`, for which the inhibition is 7.56% (inactive).

As to `CCC(C)NC(=O)CN(c1cc(C)ccc1OC)S(C)(=O)=O` (configuration not stated), the inhibition is -5.3% (inactive).

Consider `CCOc1ccc(-c2nnc(N3CCCCC3)c3ccccc23)cc1`, for which the inhibition is -1.05% (inactive).

With `c1nc(NCC2(N3CCOCC3)CCCCC2)c2ccsc2n1`, the inhibition was -2.31% (inactive).

For the molecule `O=S(=O)(c1ccccc1F)N1CCN(C(=S)NCc2ccccc2)CC1`, the inhibition is -2.02% (inactive).

In the case of `O=C(Nc1cccc(F)c1)C1CCN(C(=O)c2ccc(Cl)cc2)CC1`, the inhibition is -0.97% (inactive).

Regarding `CCN(CC(=O)Nc1ccc(C(=O)OC)cc1)Cc1ccccc1`, the inhibition was 7.78% (inactive).

Turning to `COc1ccc(N2CC(C(=O)Nc3nnc(SCC(=O)c4ccccc4)s3)CC2=O)cc1` (configuration not stated), the inhibition was 11.9% (inactive).

As to `CCN(CC)CCC(c1ccc(N(C)C)cc1)c1c(OC)cc(OC)c2ccc(=O)oc12` (configuration not stated), the inhibition was -0.96% (inactive).

`CCN(CC)CCC(c1cc(OC)c(OC)c(OC)c1)c1c(OC)cc(OC)c2ccc(=O)oc12` (configuration not stated): the inhibition is -19% (inactive).

In the case of `CCN(CC)CCC(c1cc(OC)c(OC)c(OC)c1)c1c(OC)cc(OC)c2c(-c3ccccc3)cc(=O)oc12` (configuration not stated), the inhibition is 12.6% (inactive).

With `CCN(CC)CCC(c1cc(OC)c(OC)c(OC)c1)c1c(OC)cc(OC)c2c(C)cc(=O)oc12` (configuration not stated), the inhibition was -8.36% (inactive).

`Cc1ccc(CNc2ncccc2-c2nc3cc(Cl)ccc3o2)cc1`: the inhibition was -4.72% (inactive).

For the molecule `COc1ccc(NC(=O)c2cccnc2Nc2ccc(OC)cc2)cc1`, the inhibition was 10.9% (inactive).

These data come from PubChem BioAssay AID1626 (SRMLSC, 2009).
